# Experimental data published in PubChem BioAssay AID2283125 (EPA ToxCast).
# Records with an inconclusive call do not appear. The source made the active and inactive calls. The calls were made as follows: active = hit-call score of the fitted dose curve at least 0.9, where 1 is the maximum; inconclusive = response in the unintended direction; inactive = score below 0.9.
# Target: Tyrosine-protein kinase ABL1 (Homo sapiens) (UniProt P00519)
# Experiment: NVS_ENZ_hAbl: NovaScreen (NVS) Enzymatic Assay for human ABL proto-oncogene 1, non-receptor tyrosine kinase
# Description: NVS_ENZ_hAbl is a biochemical, single-readout assay that uses extracted gene-proteins in a cell-free assay. Measurements were taken 1 hour after chemical dosing in a 96-well plate.NVS_ENZ_hAbl is one of one assay component(s) measured or calculated from the NVS_ENZ_hAbl assay. It is designed to make measurements of enzyme activity, a form of enzyme reporter, as detected with fluorescence intensity signals by Fluorescence and electrophoretic mobility shift technology.Data from the assay component NVS_ENZ_hAbl was analyzed into 1 assay endpoint. This assay endpoint, NVS_ENZ_hAbl, was analyzed in the positive analysis fitting direction relative to DMSO as the negative control and baseline of activity. Using a type of enzyme reporter, loss-of-signal activity can be used to understand changes in the enzymatic activity as they relate to the gene ABL1. Furthermore, this assay endpoint can be referred to as a primary readout, because this assay has produced multiple assay endpoints where this one serves a enzymatic activity function. To generalize the intended target to other relatable targets, this assay endpoint is annotated to the kinase intended target family, where the subfamily is non-receptor tyrosine kinase. […]
# Sequence of Tyrosine-protein kinase ABL1 (Homo sapiens) (P00519 whole entry, looked up): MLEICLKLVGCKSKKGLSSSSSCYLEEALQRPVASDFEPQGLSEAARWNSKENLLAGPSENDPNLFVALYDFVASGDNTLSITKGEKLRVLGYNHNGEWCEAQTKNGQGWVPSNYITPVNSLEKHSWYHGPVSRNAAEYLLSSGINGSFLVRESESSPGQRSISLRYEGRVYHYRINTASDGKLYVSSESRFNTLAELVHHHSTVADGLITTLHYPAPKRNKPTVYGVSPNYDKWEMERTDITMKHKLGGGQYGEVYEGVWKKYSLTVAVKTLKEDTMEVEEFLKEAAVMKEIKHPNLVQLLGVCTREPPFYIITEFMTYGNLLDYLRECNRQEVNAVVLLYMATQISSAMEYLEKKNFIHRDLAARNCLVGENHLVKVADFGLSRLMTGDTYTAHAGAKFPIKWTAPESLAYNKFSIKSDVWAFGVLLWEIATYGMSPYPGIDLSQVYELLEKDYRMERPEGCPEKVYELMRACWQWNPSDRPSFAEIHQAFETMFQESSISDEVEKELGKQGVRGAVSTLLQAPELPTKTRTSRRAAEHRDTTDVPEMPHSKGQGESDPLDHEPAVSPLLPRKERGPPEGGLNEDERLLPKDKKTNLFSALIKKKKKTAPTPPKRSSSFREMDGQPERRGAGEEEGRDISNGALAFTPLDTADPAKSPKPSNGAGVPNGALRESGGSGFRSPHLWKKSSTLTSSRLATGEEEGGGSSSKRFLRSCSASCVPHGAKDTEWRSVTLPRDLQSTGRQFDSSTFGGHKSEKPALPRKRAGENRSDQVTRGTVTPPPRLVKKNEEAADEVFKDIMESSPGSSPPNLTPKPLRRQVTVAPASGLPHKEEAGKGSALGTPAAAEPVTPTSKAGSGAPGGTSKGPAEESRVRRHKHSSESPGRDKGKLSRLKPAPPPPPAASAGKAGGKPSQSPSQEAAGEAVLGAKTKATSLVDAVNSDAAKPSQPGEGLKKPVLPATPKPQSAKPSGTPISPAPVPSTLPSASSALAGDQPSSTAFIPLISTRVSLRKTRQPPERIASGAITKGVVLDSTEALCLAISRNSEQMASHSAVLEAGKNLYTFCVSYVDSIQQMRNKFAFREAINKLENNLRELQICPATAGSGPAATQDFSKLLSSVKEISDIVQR
row,SMILES,outcome
1,c1ccc2[nH]c(-c3cscn3)nc2c1,inactive
2,O=C(Nc1ccc([N+](=O)[O-])cc1Cl)c1cc(Cl)ccc1O,inactive
